# Assay results from PubChem BioAssay (NCATS).
# Unmarked numbers belong to inactive results. Inconclusive results are not listed. Active and inactive are the calls of the source. Unless noted, calls follow the shape of the dose curve; as a rule, active = well fitted curve in the direction sought with a large enough effect; inconclusive = small, poorly fitted or top-dose-only effect, or another doubt; inactive = no such curve, though single readings can be large; an effect the other way counts as inactive or inconclusive.
# Assays:
# [1] = molecular target: Lysosomal acid glucosylceramidase (Homo sapiens) (UniProt P04062); assay: Glucocerebrosidase-p2 (AID 348; in the data active = potency below about 10 µM; also: potency is read from the fitted curve at half-maximal effect); settings: purified GBA, blue fluorogenic substrate, 40 min
# Procedure, shortened: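 Normal human glucocerebrosidase (0.2 nM) with blue fluorogenic substrate (80 uM final) in citrate/phosphate pH 5.9 with 10mM sodium taurocholate, 0.01% tween-20; 40 min RT, NaOH/glycine stop; fluorescence Ex 365/Em 440; AC50 from a titration from 0.6 nM upwards.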
# [2] = AP1 Signaling Pathway (AID 357; active = well fitted curve in either direction with a large enough effect, not every such curve was filed as active;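 also: ME-180 reporter cells stimulated with EGF at its EC50 level; % is scaled to controls: 0 for no effect and ±100 for the full control effect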); settings: ME-180 AP-1-bla reporter, EGF-induced, beta-lactamase ratio, 5 h; at 7.69 µM (top of the series) unless noted
# Procedure, shortened: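 First, ME-180 AP-1-bla cells were cultured overnight at 37 °C in low-serum Opti-MEM. Next, titrated compounds with EC50 EGF were incubated 5 hours. Finally, CCF4 was added for 2.5 hours and the 460/530 nm ratio recorded.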
# [3] = molecular target: Cytochrome P450 1A2 (Homo sapiens) (UniProt P05177); assay: p450-cyp1a2 (AID 410; calls by dose curve; also: potency is read from the fitted curve at half-maximal effect); settings: recombinant CYP1A2, luciferin-ME demethylation, luminescence; series mostly up to 57 µM
# Cytochrome P450 1A2 (Homo sapiens), sequence (P05177 whole entry, looked up): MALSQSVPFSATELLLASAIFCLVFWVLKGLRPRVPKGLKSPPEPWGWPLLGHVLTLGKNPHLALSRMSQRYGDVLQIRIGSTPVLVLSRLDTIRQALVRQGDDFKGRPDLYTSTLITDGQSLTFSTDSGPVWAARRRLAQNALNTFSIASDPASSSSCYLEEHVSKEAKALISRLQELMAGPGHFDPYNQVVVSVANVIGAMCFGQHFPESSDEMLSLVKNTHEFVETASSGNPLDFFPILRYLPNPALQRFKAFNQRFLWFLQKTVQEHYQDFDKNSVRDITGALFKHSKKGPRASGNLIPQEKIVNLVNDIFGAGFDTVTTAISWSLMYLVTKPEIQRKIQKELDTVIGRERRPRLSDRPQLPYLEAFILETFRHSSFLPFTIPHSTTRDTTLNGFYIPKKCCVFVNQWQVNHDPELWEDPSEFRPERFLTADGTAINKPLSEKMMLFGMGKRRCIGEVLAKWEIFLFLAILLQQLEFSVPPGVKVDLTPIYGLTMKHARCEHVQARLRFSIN
# Procedure, shortened: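 Luminescent demethylation readout: Luciferin-ME (100uM, equal to Km) turned over by 20nM CYP1A2 for 60 min at room temperature after NADPH regeneration addition, following 10 min compound preincubation. Normalization used 57 uM furafylline as full inhibition.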
# [4] = NFAT Signaling Pathway (AID 444; active = well fitted curve in either direction with a large enough effect, not every such curve was filed as active;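 also: carbachol stimulus at about its EC50 of 1 µM final; % is scaled to controls: 0 for no effect and ±100 for the full control effect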); settings: Jurkat NFAT-bla M1, carbachol, beta-lactamase ratio, 5 h; at 7.69 µM (top of the series) unless noted
# Procedure, shortened: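 Jurkat cells with NFAT-driven β-lactamase reporter and co-expressed M1 receptor, stimulated with carbachol (final 1 uM, ~EC50), compound titration, 5 h at 37 °C. CCF4 loaded 1 h at RT; 460/530 nm ratio gave %activity and AC50.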
# [5] = Stat Signaling Pathway (AID 446; active = well fitted curve in either direction with a large enough effect, not every such curve was filed as active;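 also: ME-180 cervical cancer cells given 40 pM IL-6 alongside compound; SIE-controlled beta-lactamase reporter measured as 460/530 nm FRET emission ratio; % is scaled to controls: 0 for no effect and ±100 for the full control effect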); settings: ME-180 SIE beta-lactamase reporter, IL-6 stimulated, 5 h; at 7.69 µM (top of the series) unless noted
# Procedure, shortened: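 FRET read-out (405 nm excitation, 460/530 nm emission) of a beta-lactamase reporter under a STAT-inducible element in ME-180 cervical carcinoma cells. Cells with compound receive 40 pM IL-6 for 5 h. Values are normalised to AC90 stimulation and AC90 JAK-inhibitor controls.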
# [6] = molecular target: Glucocorticoid receptor (Homo sapiens) (UniProt P04150); assay: GR-GFP Redistribution (AID 450;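 active = compounds whose dose series gives a full or clear partial fitted curve of increased nuclear translocation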; also: potency is read from the fitted curve at half-maximal effect); settings: U2OS GR-GFP nuclear translocation, laser cytometry, 2 h
# Glucocorticoid receptor (Homo sapiens), sequence (P04150 whole entry, looked up, the tested form may be a part): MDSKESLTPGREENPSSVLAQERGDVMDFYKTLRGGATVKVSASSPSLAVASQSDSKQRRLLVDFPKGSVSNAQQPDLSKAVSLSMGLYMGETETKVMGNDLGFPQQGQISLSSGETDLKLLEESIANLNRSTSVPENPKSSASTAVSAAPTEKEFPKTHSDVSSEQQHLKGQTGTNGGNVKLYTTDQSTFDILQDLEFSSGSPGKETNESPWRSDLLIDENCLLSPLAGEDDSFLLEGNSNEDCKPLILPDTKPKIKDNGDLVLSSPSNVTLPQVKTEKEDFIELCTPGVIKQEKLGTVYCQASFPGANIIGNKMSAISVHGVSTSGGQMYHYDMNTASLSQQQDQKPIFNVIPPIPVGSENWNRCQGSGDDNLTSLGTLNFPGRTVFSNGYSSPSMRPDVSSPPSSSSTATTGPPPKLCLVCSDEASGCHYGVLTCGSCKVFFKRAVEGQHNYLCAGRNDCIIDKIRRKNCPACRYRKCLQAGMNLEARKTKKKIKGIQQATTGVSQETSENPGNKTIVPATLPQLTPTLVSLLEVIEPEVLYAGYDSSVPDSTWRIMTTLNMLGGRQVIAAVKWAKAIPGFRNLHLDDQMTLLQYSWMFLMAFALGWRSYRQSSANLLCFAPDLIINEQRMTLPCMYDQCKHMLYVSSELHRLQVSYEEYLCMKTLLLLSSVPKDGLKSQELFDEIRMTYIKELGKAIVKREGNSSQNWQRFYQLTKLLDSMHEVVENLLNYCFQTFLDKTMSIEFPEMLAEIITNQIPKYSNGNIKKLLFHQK
# [7] = molecular target: Glucocorticoid receptor (Homo sapiens) (UniProt P04150); assay: GR-EFC Redistribution (AID 451; calls by dose curve; also: potency is read from the fitted curve at half-maximal effect); settings: CHO-K1 GR-EFC translocation, beta-gal luminescence, 2 h
# Procedure, shortened: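 CHO-K1 cells expressing nuclear EA and GR-ED fragments of b-gal; compounds titrated up to 46 uM final, 2 h at 37 C. GR nuclear translocation read as complemented b-gal luminescence after 1 h RT detection.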
# [8] = molecular target: Mitogen-activated protein kinase 10 (Mus musculus) (UniProt Q61831); assay: JNK3 AlphaScreen Assay (AID 530; active = well fitted curve in either direction with a large enough effect, not every such curve was filed as active;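 also: kinase came from lysate of stimulated human HepG2 cells; signal reports phosphorylation of biotinylated GST-cJun 1-79 at Ser73 with 10 µM ATP; % is scaled to controls: 0 for no effect and ±100 for the full control effect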); settings: JNK3 lysate, c-Jun phosphorylation; series mostly up to 57.1 µM
# Procedure, shortened: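 Activity was read by AlphaScreen after JNK3-containing HepG2 lysate (cytokine pre-activated) phosphorylated biotinylated GST-cJun with 10 uM ATP at room temperature. Phospho-Ser73 cJun antibody with Protein-A acceptor beads provided detection.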
# [9] = molecular target: 3',5'-cyclic-AMP phosphodiesterase 4B (Homo sapiens) (UniProt Q07343); assay: qHTS Assay for Inhibitors of PDE-IV (AID 607; active = well fitted activation curve with a large enough effect in the main read-out, with a control signal flat, not every such curve was filed as active; also: potency is read from the fitted curve at half-maximal effect); settings: HEK293 ACTOne CNG channel cells, membrane potential fluorescence; series mostly up to 22.9 µM
# 3',5'-cyclic-AMP phosphodiesterase 4B (Homo sapiens), sequence (Q07343 whole entry, looked up): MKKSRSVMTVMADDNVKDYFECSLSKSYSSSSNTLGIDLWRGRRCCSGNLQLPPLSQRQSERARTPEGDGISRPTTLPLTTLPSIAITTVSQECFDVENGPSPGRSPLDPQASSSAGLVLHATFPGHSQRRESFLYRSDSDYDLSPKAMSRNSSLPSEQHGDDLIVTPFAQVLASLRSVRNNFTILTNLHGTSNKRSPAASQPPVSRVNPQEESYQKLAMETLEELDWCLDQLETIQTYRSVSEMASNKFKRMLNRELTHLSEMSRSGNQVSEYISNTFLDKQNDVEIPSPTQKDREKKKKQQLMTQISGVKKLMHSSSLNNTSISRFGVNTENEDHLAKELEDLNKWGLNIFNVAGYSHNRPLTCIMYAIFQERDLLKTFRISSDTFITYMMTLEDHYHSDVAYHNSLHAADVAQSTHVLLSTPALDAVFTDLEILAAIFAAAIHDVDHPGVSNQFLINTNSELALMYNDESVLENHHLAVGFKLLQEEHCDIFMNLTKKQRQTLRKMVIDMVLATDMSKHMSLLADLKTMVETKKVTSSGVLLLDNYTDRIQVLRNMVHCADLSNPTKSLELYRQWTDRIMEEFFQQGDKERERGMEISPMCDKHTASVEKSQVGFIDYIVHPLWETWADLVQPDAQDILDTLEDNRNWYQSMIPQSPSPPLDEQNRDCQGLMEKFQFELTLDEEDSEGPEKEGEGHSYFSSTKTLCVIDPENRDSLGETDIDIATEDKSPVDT
# Procedure, shortened: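 Cell-based read-out of cAMP via a modified cyclic nucleotide-gated channel and membrane potential dye (535/590 nm) in HEK293 cells expressing PDE4 endogenously. Compounds tested up to 22.9 uM final; 100 uM RO 20-1724 reference.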
# [10] = molecular target: Cytochrome P450 2C9 (Homo sapiens) (UniProt P11712); assay: qHTS Assay for Inhibitors and Substrates of Cytochrome P450 2C9 (AID 883); settings: recombinant CYP2C9, luciferin-H luminescence, 60 min; series mostly up to 57.1 µM; also: nearly all actives have a fitted effect of over 60% in size; also: potency is read from the fitted curve at half-maximal effect
# Cytochrome P450 2C9 (Homo sapiens), sequence (P11712 whole entry, looked up): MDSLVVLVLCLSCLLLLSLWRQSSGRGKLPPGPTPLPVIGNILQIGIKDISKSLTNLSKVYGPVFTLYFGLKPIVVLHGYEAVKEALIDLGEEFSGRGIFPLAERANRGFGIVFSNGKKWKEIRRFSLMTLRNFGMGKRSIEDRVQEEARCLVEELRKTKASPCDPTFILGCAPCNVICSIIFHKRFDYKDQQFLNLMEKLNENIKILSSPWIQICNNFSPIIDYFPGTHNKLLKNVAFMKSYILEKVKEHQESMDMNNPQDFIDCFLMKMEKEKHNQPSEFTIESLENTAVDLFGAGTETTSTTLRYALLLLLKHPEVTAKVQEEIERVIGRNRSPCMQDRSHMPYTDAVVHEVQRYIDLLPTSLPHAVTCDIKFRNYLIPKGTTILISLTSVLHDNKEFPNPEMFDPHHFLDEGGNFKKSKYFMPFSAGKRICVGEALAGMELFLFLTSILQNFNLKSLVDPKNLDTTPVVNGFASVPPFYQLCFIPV
# Procedure, shortened: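 10nM CYP2C9 + 100uM Luciferin-H (=KM), 25mM KPO4; cpd 10 min 37C; NADPH regen, 60 min 37C; stop/detect with P450 Glo-Buffer 20 min; luminescence. Norm. to 57uM sulphaphenazole as full inhibition.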
# [11] = molecular target: Cytochrome P450 2C19 (Homo sapiens) (UniProt P33261); assay: qHTS Assay for Inhibitors and Substrates of Cytochrome P450 2C19 (AID 899); settings: recombinant CYP2C19, luciferin-H EGE luminescence; series mostly up to 57.1 µM; also: potency is read from the fitted curve at half-maximal effect; nearly all actives have a fitted effect of over 60% in size
# Cytochrome P450 2C19 (Homo sapiens), sequence (P33261 whole entry, looked up): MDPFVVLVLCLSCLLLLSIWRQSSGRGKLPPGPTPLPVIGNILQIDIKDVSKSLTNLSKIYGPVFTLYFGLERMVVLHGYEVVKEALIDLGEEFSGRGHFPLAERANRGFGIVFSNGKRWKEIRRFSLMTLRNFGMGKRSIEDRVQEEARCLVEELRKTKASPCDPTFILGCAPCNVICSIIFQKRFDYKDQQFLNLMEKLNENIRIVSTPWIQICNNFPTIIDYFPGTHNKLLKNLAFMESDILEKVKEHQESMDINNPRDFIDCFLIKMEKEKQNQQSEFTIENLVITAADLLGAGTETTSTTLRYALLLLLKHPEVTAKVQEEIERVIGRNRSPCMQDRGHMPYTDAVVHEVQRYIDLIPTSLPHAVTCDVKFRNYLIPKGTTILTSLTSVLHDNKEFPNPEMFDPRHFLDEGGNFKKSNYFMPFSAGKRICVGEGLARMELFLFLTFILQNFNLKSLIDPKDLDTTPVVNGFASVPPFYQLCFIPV
# Procedure, shortened: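 Luminescent read-out of luciferin formed from Luciferin-H EGE (10uM, equal to KM). Enzyme 5nM in 50mM KPO4; compound added, 10 min at 37C, then NADPH regenerating system for 60 min at 37C. Full inhibition defined by 57uM ketoconazole.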
# [12] = molecular target: Dual specificity protein kinase CLK4 (Homo sapiens) (UniProt Q9HAZ1); assay: qHTS Assay for Inhibitors of CDC-like Kinase 4 (ADP-FP Assay) (AID 1795); settings: Transcreener ADP fluorescence polarization; series mostly up to 50 µM;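 also: recombinant human CLK4 phosphorylating RS repeat peptide at 1 µM ATP; % is scaled to controls: 0 for no effect and ±100 for the full control effect; nearly all actives have a fitted effect of over 60% in size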
# Dual specificity protein kinase CLK4 (Homo sapiens), sequence (Q9HAZ1 whole entry, looked up): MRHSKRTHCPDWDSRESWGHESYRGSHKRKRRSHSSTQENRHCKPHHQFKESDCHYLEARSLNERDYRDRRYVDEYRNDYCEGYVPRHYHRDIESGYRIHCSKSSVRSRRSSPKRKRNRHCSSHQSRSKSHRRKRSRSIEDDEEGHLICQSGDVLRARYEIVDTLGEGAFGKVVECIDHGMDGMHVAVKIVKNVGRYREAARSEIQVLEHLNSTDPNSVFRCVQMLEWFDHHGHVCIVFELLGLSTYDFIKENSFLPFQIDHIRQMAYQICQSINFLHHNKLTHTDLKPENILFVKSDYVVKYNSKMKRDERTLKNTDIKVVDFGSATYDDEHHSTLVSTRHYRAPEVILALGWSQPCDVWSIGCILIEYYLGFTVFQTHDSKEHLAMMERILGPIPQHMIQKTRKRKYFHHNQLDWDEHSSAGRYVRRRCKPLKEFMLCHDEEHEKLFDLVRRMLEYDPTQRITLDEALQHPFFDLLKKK
# Procedure, shortened: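 Inhibition of ADP formation by 6.25 nM Clk4 is measured using 1 uM ATP and 100 uM RS repeat peptide over one hour. Produced ADP displaces a fluorescent tracer from antibody, lowering polarization.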
# [13] = molecular target: Ubiquitin carboxyl-terminal hydrolase 1 (Homo sapiens) (UniProt O94782); assay: Inhibitors of USP1/UAF1: Pilot qHTS (AID 504865); settings: purified USP1/UAF1, Ub-rhodamine cleavage fluorescence; series mostly up to 54.9 µM; also: nearly all actives have a fitted effect of over 35% in size; also: potency is read from the fitted curve at half-maximal effect
# Ubiquitin carboxyl-terminal hydrolase 1 (Homo sapiens), sequence (O94782 whole entry, looked up): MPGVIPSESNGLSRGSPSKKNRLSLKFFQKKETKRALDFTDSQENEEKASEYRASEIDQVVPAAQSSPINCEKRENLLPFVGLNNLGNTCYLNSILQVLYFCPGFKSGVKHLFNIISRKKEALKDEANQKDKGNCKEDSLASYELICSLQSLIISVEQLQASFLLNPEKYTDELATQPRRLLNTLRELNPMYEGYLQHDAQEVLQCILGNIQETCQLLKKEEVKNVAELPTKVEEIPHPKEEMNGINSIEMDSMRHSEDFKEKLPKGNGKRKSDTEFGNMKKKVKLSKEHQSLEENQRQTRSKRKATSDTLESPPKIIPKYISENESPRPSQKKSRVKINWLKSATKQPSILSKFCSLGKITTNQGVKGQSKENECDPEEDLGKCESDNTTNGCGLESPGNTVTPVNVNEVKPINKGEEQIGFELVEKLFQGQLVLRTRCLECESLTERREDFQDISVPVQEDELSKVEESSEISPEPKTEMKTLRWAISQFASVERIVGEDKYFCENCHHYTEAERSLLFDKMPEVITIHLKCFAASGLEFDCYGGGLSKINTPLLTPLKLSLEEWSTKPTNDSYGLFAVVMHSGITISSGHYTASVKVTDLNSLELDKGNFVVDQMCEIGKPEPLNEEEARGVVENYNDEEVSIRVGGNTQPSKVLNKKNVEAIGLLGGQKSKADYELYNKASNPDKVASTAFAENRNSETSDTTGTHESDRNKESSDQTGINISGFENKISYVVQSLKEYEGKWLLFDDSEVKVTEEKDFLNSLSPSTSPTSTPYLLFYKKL
# Procedure, shortened: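 Kinetic fluorescence assay: 1nM USP1/UAF1, 15 min compound preincubation, then 150nM Ub-Rho; 480/540 nm.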
# [14] = Primary qHTS for small molecule stabilizers of the endoplasmic reticulum resident proteome: Secreted ER Calcium Modulated Protein (SERCaMP) assay (AID 1508630); settings: SH-SY5Y GLuc-SERCaMP (Gaussia luciferase released on ER calcium loss) secretion, thapsigargin, luminescence; series mostly up to 38.4 µM; also: % is scaled to controls: 0 for no effect and ±100 for the full control effect
# Procedure, shortened: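 The SH-SY5Y reporter protocol was run at 3 concentrations up to 38.3 uM (primary) or 11 concentrations (follow-up): 16 h compound, 100 nM thapsigargin for 4 h, then extracellular luciferase luminescence.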
# [15] = molecular target: Cytochrome P450 3A4 (Homo sapiens) (UniProt P08684); assay: qHTS Assay for Inhibitors and Substrates of Cytochrome P450 3A4 (AID 884); settings: recombinant CYP3A4, Luciferin-PPXE luminescence; series mostly up to 57.1 µM; also: potency is read from the fitted curve at half-maximal effect; nearly all actives have a fitted effect of over 50% in size
# Cytochrome P450 3A4 (Homo sapiens), sequence (P08684 whole entry, looked up): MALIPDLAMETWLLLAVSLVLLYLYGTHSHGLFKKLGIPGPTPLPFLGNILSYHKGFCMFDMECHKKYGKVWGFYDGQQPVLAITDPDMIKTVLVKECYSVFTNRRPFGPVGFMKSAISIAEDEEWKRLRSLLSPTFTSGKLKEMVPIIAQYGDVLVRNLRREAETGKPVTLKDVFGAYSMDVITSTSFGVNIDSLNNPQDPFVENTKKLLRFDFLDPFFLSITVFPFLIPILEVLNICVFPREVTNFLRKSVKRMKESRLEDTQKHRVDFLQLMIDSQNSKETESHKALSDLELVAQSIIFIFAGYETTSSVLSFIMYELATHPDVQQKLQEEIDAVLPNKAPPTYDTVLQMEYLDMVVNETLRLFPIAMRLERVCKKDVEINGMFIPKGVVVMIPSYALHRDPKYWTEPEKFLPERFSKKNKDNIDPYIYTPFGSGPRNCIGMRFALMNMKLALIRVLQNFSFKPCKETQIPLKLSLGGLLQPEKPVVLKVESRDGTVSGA
# Procedure, shortened: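 Luminescent readout of luciferin produced by CYP3A4 (20 nM) dealkylation of Luciferin-PPXE, 25 uM (its KM). NADPH-driven reaction ran 60 min at RT after 10 min compound preincubation; data scaled to 57 uM ketoconazole as 100% inhibition.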
# [16] = molecular target: Cytochrome P450 3A4 (Homo sapiens) (UniProt P08684); assay: qHTS Assay for Activators of Cytochrome P450 3A4 (AID 885); settings: recombinant CYP3A4, Luciferin-PPXE luminescence, 60 min; series mostly up to 57.1 µM; also: nearly all actives have a fitted effect of over 65% in size
# Procedure, shortened: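 Luminescent readout of luciferin formed from 25 uM Luciferin-PPXE (KM level) by 20 nM CYP3A4 in 200 mM KPO4, with 60 min NADPH-driven reaction at room temperature after 10 min compound exposure. Ketoconazole (57 uM) defined 100% inhibition.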
# [17] = qHTS Assay for Identification of Small Molecule Agonists for Hypoxia Response Element Signaling Pathway (AID 914; active = well fitted activation curve with a large enough effect in the signal ratio, with a control signal flat, not every such curve was filed as active; the % refers to the signal ratio; also: % of control where 0% means no effect); settings: ME-180 (cervical carcinoma) HRE-bla reporter, beta-lactamase ratio, CoCl2, 17 h; activation: stronger effect = higher value
# Procedure, shortened: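 Cells were plated overnight, pin-dosed with compound in a titration series, co-stimulated with EC50 CoCl2 and incubated 17 hours at 37 degrees Celsius. CCF4 substrate was then loaded, and AC50 values came from the 460nm/530nm ratio.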
Structure (SMILES),Potency [1] [µM],"activity change, negative = inhibition [2] [%]",Potency [3],"activity change, negative = inhibition [4] [%]","activity, negative = inhibition [5] [%]",Potency [6] [µM],Potency [7] [µM],Potency [8],Potency [9],"activity change, negative = inhibition [10]",Potency [11],Potency [12],Potency [13],outcome [14],Potency [15],Potency [16],Potency [10],activation [17] [%]
COc1ccccc1CNc1cc(-c2ccccc2OC)ncn1,> 11.4,-14.2,2.51 µM (active),-2.18,-12.6,> 46,> 46,inactive,inactive,31.3% [at 2.29 µM],1.58 µM (active),inactive,inactive,inactive,,,,
COc1ccc2[nH]cc(CCNc3ccnc(-c4ccccc4C(F)(F)F)n3)c2c1,> 11.4,-10.2,3.98 µM (active),-1.93,-14.8,> 46,> 46,inactive,inactive,,,inactive,,inactive,2 µM (active),inactive,,
c1ccc(CNc2nc(-c3ccoc3)nc3ccccc23)cc1,> 2.29,-9.34,0.631 µM (active),-7.24,12.7,> 46,> 46,inactive,,,,inactive,inactive,inactive,,inactive,,
COc1ccc(CNc2ccnc(-c3cccc(NS(C)(=O)=O)c3)n2)c(OC)c1,> 11.4,-18.2,15.8 µM (active),8.15,-1.05,> 46,> 46,inactive,2 µM (active),20.5% [at 2.29 µM],,inactive,inactive,inactive,3.98 µM (active),inactive,,
COc1ccc(CNc2nc(-c3cccc(NS(C)(=O)=O)c3)nc3ccccc23)c(OC)c1,,,15.8 µM (active),,,> 46,> 46,inactive,,,,,inactive,inactive,2.51 µM (active),,0.158 µM (active),
COc1cccc(-c2cncnc2NCc2cccs2)c1,> 11.4,-25,1.26 µM (active),9.12,-6.14,> 46,> 46,inactive,,,0.631 µM (active),inactive,inactive,inactive,1.58 µM (active),inactive,0.398 µM (active),
COc1ccc(CNc2ncncc2-c2ccc(N(C)C)cc2)c(OC)c1,> 11.4,-8.89,0.631 µM (active),1.33,0.205,> 46,> 46,inactive,,,1.58 µM (active),inactive,,inactive,0.199 µM (active),inactive,,
Cc1ccccc1-c1nc(N(C)C)c2ccccc2n1,> 11.4,5.33,0.631 µM (active),-0.255,6.41,> 46,> 46,inactive,inactive,,,inactive,inactive,inactive,,,,
Cc1cnc(CNc2ccnc(-c3cccc(NS(C)(=O)=O)c3)n2)cn1,> 11.4,-6.82,20 µM (active),13.5,4.11,> 46,> 46,inactive,inactive,,,inactive,inactive,inactive,,inactive,,
CN(Cc1ccco1)c1ncncc1-c1cccnc1,> 11.4,1.77,5.01 µM (active),-11.4,17.1,> 46,> 46,inactive,inactive,,,inactive,inactive,inactive,,inactive,,
COc1ccccc1-c1nc(N2CCOCC2)c2ccccc2n1,> 11.4,-9.32,0.501 µM (active),10.4,14.3,> 46,> 46,inactive,,,,inactive,inactive,inactive,,,,
Cc1noc(C)c1-c1nccc(NCc2ccccc2)n1,> 2.29,0.193,0.794 µM (active),-7.38,-0.39,> 46,> 46,inactive,inactive,,,inactive,25.1 µM (active),inactive,5.01 µM (active),inactive,,
CN(C)C(=O)c1ccc(-c2nccc(-n3ccnc3)n2)cc1,> 11.4,4.46,15.8 µM (active),5.95,8.25,> 46,> 46,inactive,inactive,,,inactive,inactive,inactive,,inactive,,
COc1ccccc1-c1cncnc1NCc1ccccc1,> 11.4,4.35,12.6 µM (active),-17.9,-7.05,> 46,> 46,inactive,inactive,,,inactive,inactive,inactive,0.251 µM (active),inactive,,
Cc1ccccc1-c1cc(NCc2cccnc2)ncn1,> 11.4,6.3,3.98 µM (active),2.72,-6.88,> 46,> 46,inactive,inactive,,,inactive,inactive,inactive,,inactive,,
Clc1ccccc1-c1nccc(NCCN2CCOCC2)n1,> 11.4,4.13,2 µM (active),3.47,5.58,> 46,> 46,inactive,inactive,,5.01 µM (active),inactive,inactive,inactive,,inactive,,
Cc1noc(C)c1-c1nccc(Nc2ccc(F)cc2)n1,> 11.4,-22.4,0.398 µM (active),-10.5,1.44,> 46,> 46,inactive,inactive,,3.98 µM (active),inactive,,inactive,,inactive,,21.5
COCCNc1nc(-c2c(C)noc2C)nc2ccccc12,> 11.4,1.66,0.126 µM (active),22.9,17.6,> 46,> 46,inactive,inactive,,,inactive,inactive,inactive,,inactive,,
CNc1cc(-c2ccccc2C)ncn1,> 11.4,2.36,10 µM (active),2.04,13.3,> 46,> 46,inactive,inactive,,,inactive,inactive,inactive,,,,
COc1cccc(-c2ccc3ncnc(N4CCOCC4)c3c2)c1,,,1 µM (active),,8.65,> 46,> 46,inactive,,,3.98 µM (active),,,inactive,,inactive,,
COc1ccccc1-c1nc(NCCN2CCOCC2)c2ccccc2n1,> 11.4,7.09,7.94 µM (active),-28.2,29.7,> 46,> 46,inactive,inactive,,,inactive,inactive,inactive,,,,
CCNc1ncc2nc(-c3cccc(C#N)c3)c(=O)n(CCC#N)c2n1,> 11.4,12.8,0.631 µM (active),-1.23,14.1,> 9.22,> 46,inactive,,,,inactive,inactive,inactive,,inactive,,
Cn1cc(-c2nc3cncnc3n(C3CC3)c2=O)c2ccccc21,> 11.4,-14.5,0.2 µM (active),9.91,-6.67,> 9.22,> 46,inactive,inactive,,,inactive,inactive,inactive,,inactive,,
COc1ccc(CNc2ccnc(-c3cccnc3)n2)c(OC)c1,> 11.4,-5.2,0.316 µM (active),-0.132,-2.65,> 46,> 46,,inactive,,2 µM (active),inactive,,inactive,0.631 µM (active),inactive,,
COc1cccc(-c2cncnc2NCc2cccnc2)c1,> 11.4,-6.26,0.794 µM (active),-6.72,3.03,> 46,> 46,inactive,inactive,,0.316 µM (active),inactive,inactive,inactive,1.26 µM (active),inactive,,
